From PubChem BioAssay come the findings set out here.

Active and inactive are the calls of the source.

The test system of test [1] is XIP peptide (Xip251-270) binding. As to the kind of experiment: small-molecule binders of XIP peptide, primary screen, biochemical, small-molecule microarray, fluorescence 635/667 nm, 0.1 µg/mL protein (AID 1182). The following applies: fluorescent protein binding, 635 nm, higher = more signal, called active from +8 up or from −8 down.
A further test relates to XIP peptide (Xip251-270). Kind of test: small-molecule binders of XIP peptide, primary screen, biochemical, small-molecule microarray, fluorescence 635/667 nm, 0.5 µg/mL protein (AID 1183). The following applies: small-molecule microarray binding, fluorescence 635 nm; higher = more signal.
The nature of test [2]: Plasmodium falciparum growth inhibition, primary screen, strain 3D7, DAPI fluorescence, 100 nL (AID 1184).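 Note: parasites grown inside human red blood cells in medium with human serum.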 The following applies: P. falciparum 3D7 growth, 3 d, higher = more signal.
In test [3] the target is Homeobox protein Hox-A13 (Mus musculus) (UniProt Q62424). Kind of test: inhibitors of HoxA13-DNA binding, primary screen, biochemical, fluorescence polarization, labeled oligonucleotide (AID 1185). The following applies: 15 min, higher = more signal, called active from +8 up or from −8 down. On the technique in general: In fluorescence polarisation assays a small probe gives low polarisation when free and higher when bound to something large.
Sequence of Homeobox protein Hox-A13 (Mus musculus) (Q62424 whole entry, looked up): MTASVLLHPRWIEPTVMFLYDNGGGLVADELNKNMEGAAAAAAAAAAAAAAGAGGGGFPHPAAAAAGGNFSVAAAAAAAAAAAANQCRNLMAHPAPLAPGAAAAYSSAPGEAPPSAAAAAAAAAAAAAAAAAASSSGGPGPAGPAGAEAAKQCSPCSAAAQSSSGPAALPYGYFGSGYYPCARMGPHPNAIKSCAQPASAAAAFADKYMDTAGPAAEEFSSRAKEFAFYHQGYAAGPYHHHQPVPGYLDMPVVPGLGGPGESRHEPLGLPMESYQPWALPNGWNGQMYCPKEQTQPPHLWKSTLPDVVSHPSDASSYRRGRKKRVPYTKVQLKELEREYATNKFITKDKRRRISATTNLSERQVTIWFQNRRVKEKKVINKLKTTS

With `COC(=O)[C@H](C)NC(=O)CCC1CC(OC(=O)NCCc2ccc(F)cc2)CC2(CCCC(COC(=O)NCc3ccccc3)O2)O1` (some centres not stated), the composite z-score in test [1] is 0.166 (inactive); in the test on XIP peptide (Xip251-270) it was 0.607. For the same molecule, the results for the z-score in test [2] and in test [3] were -1.93 and -1.56 (inactive), respectively.
Consider `O=C1[C@H]2[C@H]3[C@H](O)[C@H](O)CC(=NO[C@@H]4O[C@H](CO)[C@@H](O)[C@H](O)[C@H]4O)[C@@H]3CC[C@H]2C(=O)N1C[C@@H]1CCCO1`, for which the values for the composite z-score (in test [1]; in the test on XIP peptide (Xip251-270)) were 0.357 (inactive) and 0.385, respectively. Further, the z-score in test [2] was -1.49; in test [3], -0.192 (inactive).
The matching figures for `COC(=O)CC=C[C@@H](C)[C@@H](C=NOC[C@@H](C)[C@H](OCc1ccccc1)C(C)C)OC`: 0.0918 (inactive), -0.0012, -0.469 and -3.36 (inactive).
In the case of `COC(=O)[C@H](C)NC(=O)CCC1CC(OC(=O)NCCc2ccc(F)cc2)CC2(CCCC(COC(=O)NCCc3ccccc3OC)O2)O1` (some centres not stated), the figures for the composite z-score (in test [1]; in the test on XIP peptide (Xip251-270)) were 0.784 (inactive) and 0.341, respectively. Besides, the z-score is -1.26 in test [2] and -6.13 (inactive) in test [3].
`CCOC(=O)[C@H](Cc1ccccc1)NC(=O)CCC1CC(OC(=O)NCc2ccc3c(c2)OCO3)CC2(CCCC(COC(=O)NCCCN3CCCC3=O)O2)O1` (some centres not stated): the values for the composite z-score (in test [1]; in the test with XIP peptide (Xip251-270)) were 0.112 (inactive) and 0.577, respectively. Besides, the z-score was -1.87 in test [2] and -3.13 (inactive) in test [3].
For `CC(CCN1CCCCc2nc(C)c(C)cc21)=NOC[C@@H](O)[C@H]1O[C@@H]2OC(C)(C)O[C@@H]2[C@H]1O` the same measures were -0.398 (inactive), 0.698, 0.027 and -1.75 (inactive).
Consider `CCOC(=O)[C@H](Cc1ccccc1)NC(=O)CCC1CC(OC(=O)NCc2ccc3c(c2)OCO3)CC2(CCCC(COC(=O)NCCc3ccc(Cl)cc3)O2)O1` (some centres not stated), for which the composite z-score in test [1] was 0.0608 (inactive); in the test with XIP peptide (Xip251-270), 0.563. The figures for the z-score in test [2] and in test [3] were -1.78 and -1.76 (inactive), respectively.
Consider `C=CC[C@@H]1C=C[C@H](ON=C[C@@H](NS(=O)(=O)c2ccc(C)cc2)[C@H](C)C=CCC(=O)OC)[C@@H](CO)O1`, for which the composite z-score in test [1] was 0.278 (inactive); in the test with XIP peptide (Xip251-270) it was 0.463. The z-score in test [2] was -0.174; in test [3] it was -4.66 (inactive).
The matching figures for `O=C1[C@H]2CCn3c(=O)n(-c4ccccc4)c(=O)n3[C@H]2[C@H](O)[C@@H]2O[C@H]12`: -0.0756 (inactive), 0.614, -0.815 and -0.418 (inactive).
Regarding `CC(C)=NOC(C)CN1CCCc2nc(C)c(C)cc21` (configuration not stated), the composite z-score is 2.19 (inactive) in test [1] and 0.522 with XIP peptide (Xip251-270). The z-score was -0.225 in test [2] and -8.04 (active) in test [3].
On to `O=C(NN=C1C[C@@H](O)[C@@H](O)[C@@H]2[C@@H]3C(=O)N(Cc4ccccc4)C(=O)[C@@H]3CC[C@H]12)OCc1ccccc1`, for which the values for the composite z-score (in test [1]; in the test on XIP peptide (Xip251-270)) were -0.578 (inactive) and -0.0586, respectively. In addition, the z-score was 0.892 in test [2] and -0.2 (inactive) in test [3].
With `CC(CCN1CCc2nc(-c3ccccc3)c(-c3ccccc3)cc2C1)=NO[C@@H](C)c1cc(-c2c(C)cc(C)cc2C)no1`, the composite z-score was 1.27 (inactive) in test [1] and 0.416 with XIP peptide (Xip251-270). Besides, the figures for the z-score in test [2] and in test [3] were -1.31 and 0.713 (inactive), respectively.
Consider `COC(=O)[C@H](C)NC(=O)CC=C[C@@H](C)[C@@H]1C=C[C@H](O)[C@@H](CO)O1`, for which the results for the composite z-score (in test [1]; in the test with XIP peptide (Xip251-270)) were 0.672 (inactive) and 0.0241, respectively. For the same molecule, the z-score in test [2] was -1.66; in test [3], -0.56 (inactive).
Take `COC(=O)[C@@H]1CC[C@H](C)[C@@H](c2ccc(Br)cc2)N1`: the composite z-score in test [1] is 1.53 (inactive); in the test on XIP peptide (Xip251-270), -0.381. Further, the z-score in test [2] is 0.165; in test [3], -0.164 (inactive).
The matching figures for `O=C1[C@H]2[C@H]3[C@H](O)[C@H](O)CC(=NO[C@@H]4O[C@H](CO)[C@@H](O)[C@H](O)[C@H]4O)[C@H]3CC[C@H]2C(=O)N1c1ccc(F)cc1F`: 0.391 (inactive), 0.502, -0.652 and -7.01 (inactive).
Consider `COc1ccc(O[C@H]2C=C[C@@H](c3ccccc3)O[C@@H]2CON=C(C)CCN2CCCc3nc(C)c(C)cc32)cc1`, for which the composite z-score in test [1] was 0.301 (inactive); with XIP peptide (Xip251-270) it was 0.693. In addition, the z-score in test [2] was -1.96; in test [3], -4.5 (inactive).
In the case of `CC(C)=CCCC(C)=CCON=C1C[C@@H](O)[C@@H](O)[C@@H]2[C@@H]3C(=O)N(Cc4ccc5c(c4)OCO5)C(=O)[C@@H]3CC[C@@H]12`, the results for the composite z-score (in test [1]; in the test on XIP peptide (Xip251-270)) were 1.07 (inactive) and 0.245, respectively. In addition, the z-score is -0.526 in test [2] and -0.814 (inactive) in test [3].
The matching figures for `C=C(C)C(=O)OC[C@H]1CN2[C@@H](CC[C@@H](C)[C@@H]2c2ccc(Br)cc2)C(=O)O1`: 0.414 (inactive), -0.102, 1.05 and -2.2 (inactive).
As to `CC(C)CN1CCc2nc(-c3ccccc3)c3c(c2C1)CO[C@@H](C)C3`, the composite z-score is 0.973 (inactive) in test [1] and 0.687 with XIP peptide (Xip251-270). Further, the z-score was -0.927 in test [2] and -4.73 (inactive) in test [3].
Regarding `COC(=O)[C@H](C)NC(=O)CCC1CC(OC(=O)NCc2cccc3ccccc23)CC2(CCCC(COC(=O)NCCC(C)C)O2)O1` (some centres not stated), the figures for the composite z-score (in test [1]; with XIP peptide (Xip251-270)) were -0.477 (inactive) and 0.468, respectively. Besides, the z-score is -1.57 in test [2] and -5.31 (inactive) in test [3].
Regarding `C=CC[C@@H]1C=C[C@H](ON=C(C)CCN2CCCc3nc(C)c(C)cc32)[C@@H](CO)O1`, the composite z-score in test [1] is 1.59 (inactive); in the test with XIP peptide (Xip251-270) it was 0.241. The z-score in test [2] was -2.16; in test [3] it was -7.32 (inactive).
On to `C[C@@H]1CC[C@H]2C(=O)OC(CN3C(=O)c4ccccc4C3=O)CN2[C@H]1c1ccc(Br)cc1` (some centres not stated), for which the composite z-score was -0.212 (inactive) in test [1] and 0.338 with XIP peptide (Xip251-270). Moreover, the values for the z-score in test [2] and in test [3] were 0.49 and -0.956 (inactive), respectively.
The matching figures for `CC(=O)OC[C@H]1O[C@@H](ON=C(C)CCC(=O)OC[C@H]2O[C@H](C#Cc3ccccc3)C=C[C@@H]2Oc2ccc(C)cc2)[C@H](OC(C)=O)[C@@H](OC(C)=O)[C@@H]1OC(C)=O`: 0.0771 (inactive), 0.625, -0.713 and -3.79 (inactive).
